High-throughput results as filed in PubChem.
An excerpt weighted towards active compounds, which were near 21% of everything screened.
Shiga inhibitor – A qHTS for Small Molecule Inhibitors of Shiga Toxin; 9.2% of 290,000 active; Vero cells, Shiga toxin protein synthesis inhibition reporter; inhibition, % at 38.7 µM; in the data active = inhibition mostly above about 28%, no sharp cut-off; inactive = mostly below about 43%; note: 0% is about no effect
Pf growth 96h – Primary qHTS for delayed death inhibitors of the malarial parasite plastid, 96 hour incubation | P. falciparum luciferase reporter growth, 96 h | Potency, µM (highest dose often 28.7 µM), for the others: top-dose activity change, negative = inhibition, actives largely listed as inhibitors | 6.9% of 320,000 active | AID 504834, 2011; note: potency is the fitted concentration of half-maximal effect; % is set by controls: 0 for no effect and ±100 for the full control effect
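Two parasite generations (96 h, 37 C, 5% CO2) of compound exposure in infected erythrocytes (0.05% parasitemia, 2% hematocrit). Luciferase-reporter P. falciparum; decreased luminescence indicates inhibited growth, aimed at apicoplast-acting delayed death.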
HCV inh – qHTS Assay for Inhibitors of Hepatitis C Virus (HCV). Potency, µM (titrated, usually from 41.8 µM), without a hit: at the highest dose activity change, negative = inhibition, actives largely listed as inhibitors. Huh7.5.1 HCVcc-Cre infection, luciferase reporter, 44 h. 3.4% of 340,000 active. AID 651820, 2012; note: potency is the fitted concentration of half-maximal effect; % is set by controls: 0 for no effect and ±100 for the full control effect
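Reporter virus HCVcc-Cre (~0.5 moi) infects cells exposed to compound; seeding density 1,000 cells/well with 4 h settling beforehand. Luminescence, 15 sec read, taken 44 h post-infection following a 15 min RT substrate incubation.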
Pf growth 48h – Primary qHTS for delayed death inhibitors of the malarial parasite plastid, 48 hour incubation; Potency, µM (doses to about 28.7 µM), for the others: top-dose activity change, negative = inhibition, usual class: inhibitors; 5.9% of 310,000 active; P. falciparum luciferase growth in erythrocytes, 48 h; note: potency is the fitted concentration of half-maximal effect; % is set by controls: 0 for no effect and ±100 for the full control effect
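Growth was read as firefly luciferase luminescence after a 48 h, 37 C, 5% CO2 exposure of compounds to reporter-bearing P. falciparum cultures (0.1% parasitemia, 2% hematocrit final) in Albumax-supplemented RPMI 1640.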
CHX counter – Cycloheximide Counterscreen for Small Molecule Inhibitors of Shiga Toxin. cell reporter, cycloheximide protein synthesis inhibition counterscreen. max response, %. 12% of 300,000 active; in the data active = max response mostly above about 13%, no sharp cut-off; inactive = mostly below about 14%; note: read at 38.3 µM for the half of the compounds with a filed dose; 0% is about no effect
HCMV inh – qHTS Assay for inhibitors of the human cytomegalovirus (HCMV). 4.5% of 410,000 active. HFF cells, HCMV-luciferase reporter, 72 h; stronger effect = lower value. AID 1259415, 2018. activity change, negative = inhibition, % at 57.5 µM; in the data active = activity change below about -60%; inconclusive = no clear call, values can overlap the other calls; inactive = above about -39%; note: % is set by controls: 0 for no effect and ±100 for the full control effect
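Two compound doses tested in HFFs infected with HCMV-luciferase, MOI 1 PFU/cell, 72 h at 37C. Lysate luminescence read with OneGlo; data normalized against buffer-only and 10uM Salinomycin inhibitor controls.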
* hit, by the source's call; u = inconclusive; x = no result given. Unless noted, calls come from the whole dose curve; as a rule, active = well fitted inhibition curve with a large enough effect; inconclusive = small, poorly fitted or top-dose-only effect, or another doubt; inactive = no such curve, though single readings can be large or run the other way.

SMILES | Shiga inhibitor | Pf growth 96h | HCV inh | Pf growth 48h | CHX counter | HCMV inh
O=C(Nc1cccc(C(F)(F)F)c1)c1cnn(-c2cccc(F)c2)c1C1CCNCC1 | x | x | x | x | x | -76.9*
COc1ccc(OC)c(N2C(=O)CC(Cc3cc(C)cc(C)c3)C2=O)c1 (stereo unspecified) | -0.4 | u | 3.55µM* | -6.4% | -2.4 | 22.5
COc1ccc(C2c3c(ncn(CCCO)c3=N)Oc3ccc4ccccc4c32)cc1 (stereo unspecified) | 2.4 | u | -29.5% | 11.7µM* | -2.7 | 103.9
Cc1cc(C(=O)c2ccccc2)c(NC(=O)CN2CCOCC2)s1 | -6.6 | 29.6% | -2.6% | 12.3% | -0.8 | -5.6
COc1ccc(C(=O)N[C@H](C(=O)NCCCSc2ccccc2)C(C)C)cc1 | x | x | -19.7% | x | x | -4.6
O=C(Cn1cc(C(=O)C(=O)N2CCOCC2)c2ccccc21)Nc1cccc(C(F)(F)F)c1 | x | x | x | x | x | 31.4
NC(=O)COc1ccc(Nc2nnc(-c3ccc(O)cc3)c3ccccc23)cc1 | 22.6 | u | -21.5% | -21.3% | 0.5 | -10.0
COC(=O)C1C(=O)C2=C(CC1C)NC(=O)CC2c1ccc(F)cc1 (stereo unspecified) | -7.0 | 3.8% | -2.3% | 14.7µM* | -3.4 | 25.8
Nc1ccc(O)c(-c2nc3ccccc3s2)c1 | 44.9* | u | 13.4% | u | 47.4* | 97.1
O=C(NCC(c1cccs1)N1CCOCC1)c1cc([N+](=O)[O-])cc([N+](=O)[O-])c1 (stereo unspecified) | 2.1 | 16.9% | -5.7% | 0.3% | 17.9* | -27.8
COCCCNC(=O)c1c(NC(=O)Cc2coc3c(C)c(C)ccc23)sc2c1CCCC2 | x | x | x | x | x | -13.5
C=C(C)CSc1cc(C)nc2c(-c3ccccc3)c(C)nn12 | 34.0 | 10.4µM* | u | 6.57µM* | 36.0* | -84.8*
CCc1cccc(C)c1NC(=S)NCc1ccc2c(c1)cc(C)n2C | -7.8 | 6.57µM* | u | u | -1.1 | -91.3*
COc1ccc(/C=C2\N=C(SC)N(C)C2=O)cc1 | 18.0 | 0.0% | 10.4% | 15.0% | 12.1* | -15.4
O=C(C1CC1)N1CCC(c2nc(-c3ccc(S(=O)(=O)N4CCCC4)cc3)no2)CC1 | -17.8 | u | u | x | -2.8 | 8.6
CC(=O)Nc1ccc(S(=O)(=O)c2ccnc3cc(Cl)ccc23)cc1 | x | x | x | x | x | -83.4*
Cc1ccn2cc(CNC(=O)c3cccc(C(F)(F)F)c3)nc2c1 | x | x | x | x | x | -9.5
COc1ccc2c(Cl)c(C(=O)N/N=C/c3cccnc3)sc2c1 | 47.1* | 32.7% | 5.4% | u | 19.9* | u
Cc1ccccc1CNC(=O)c1cc2cc(S(=O)(=O)N3CCCCC3)ccc2n1C | x | x | x | x | x | 20.5
CCN(CC)C(=O)C12CC3CC(CC(Br)(C3)C1)C2 | -12.9 | 18.6% | 12.9% | 8.5% | 1.5 | -1.3
CC(NC(=O)CCl)c1ccccc1Br (stereo unspecified) | -1.4 | 1.47µM* | -12.6% | 1.47µM* | 6.8 | u
COc1cc2c(c(OC)c1)C(c1cccc(F)c1F)CC(=O)N2 (stereo unspecified) | x | x | x | x | x | -34.1
CCOc1ccc(NC(=S)Nc2cccc3cnccc23)cc1 | 10.6 | 21.3% | u | -0.2% | 13.7* | -34.7
CC1=CC(C)(C)Nc2ccc(Cc3ccc4c(c3)C(C)=CC(C)(C)N4)cc21 | -6.4 | u | 10µM* | u | -6.6 | -19.9
Cc1ccc(Cc2nc3ccccc3nc2SCC(=O)N2CCCCC2C)cc1 (stereo unspecified) | x | x | x | x | x | -20.7
SMILES | Shiga inhibitor | Pf growth 96h | HCV inh | Pf growth 48h | CHX counter | HCMV inh
COC(=O)C1=C(C)NC(=O)/C1=C\c1cc(C)n(-c2c(C)cccc2C)c1C | -10.0 | 2.62µM* | u | x | -2.1 | -61.5*
CN(C)CCCNS(=O)(=O)c1ccc(NC2CCCCCC2)c([N+](=O)[O-])c1 | 1.1 | u | 5.62µM* | u | -4.8 | -69.1*
NS(=O)(=O)c1ccc(O)c(N2C(=O)c3cccc4c(C(=O)O)ccc(c34)C2=O)c1 | 54.9 | 15.0% | 15.5% | 24.5% | 10.9 | 8.1
COc1ccc(-c2cn[nH]c2-c2ccc(OCc3ccc([N+](=O)[O-])cc3)cc2O)cc1 | -1.3 | u | u | 13.1µM* | 2.1 | -93.0*
Cc1ccccc1CCNC(=O)C1CCC(=O)N(CCc2cccc(F)c2)C1 (stereo unspecified) | 10.4 | 2.4% | 1.0% | -17.8% | 12.3 | 44.2
Cc1cc(C(F)(F)F)nn1CC(=O)NCc1ccco1 | 10.8 | 1.47µM* | -2.5% | 17.5% | -2.2 | -3.8
O=C(N/N=C/c1ccccc1OC(=O)c1ccc2c(c1)OCO2)c1ccccc1 | 64.1* | 1.4% | 23.4% | 10.5% | 20.6* | 16.6
Cc1nn(-c2ccccc2)c(C)c1C(=O)NNC(=O)C(F)(F)F | 12.4 | 2.4% | -5.2% | 116.0% | 11.7 | -9.3
CN(CC(=O)Nc1cccc(S(=O)(=O)N2CCCC2)c1)CC(=O)Nc1ccc(F)c(F)c1F | x | x | u | x | x | -11.8
COc1cccc(CNc2ncnc3cc(Cl)ccc23)c1 | -7.5 | -2.5% | 11.2µM* | u | -2.7 | u
Cc1ccc(S(=O)(=O)N2CCN(C)CC2)cc1[N+](=O)[O-] | -7.8 | 214.5% | 10.2% | 31.8% | -0.9 | 76.2
Clc1ccc2nsnc2c1NC1=NCCN1 | -9.8 | 92.9% | -1.0% | 0.3% | -4.8 | 21.8
CC(C)c1ccc(COc2ccc(C(=O)N3CCOCC3)cc2)cc1 | 69.6 | -5.3% | u | -15.6% | 15.8* | -34.4
CN(C)S(=O)(=O)c1cccc(C(=O)NCCc2ccccc2)c1 | 72.1* | -24.6% | -12.2% | 259.8% | 48.3* | 23.2
O=C(C[n+]1ccccc1)N/N=C/c1ccc(Cl)cc1 | x | 7.38µM* | 6.5% | u | x | -18.2
COc1ccc(NC2=CC(c3ccc(OC)cc3)N(c3ccc(OC)cc3)C2=O)cc1 (stereo unspecified) | 22.0 | 4.4% | -17.4% | -3.6% | 2.4 | -32.4
CNC(=S)N/N=C/c1ccc(-c2cccc(C(=O)O)c2)o1 | 111.8* | 158.9% | 5.1% | 198.7% | 61.4* | 0.0
O=S(=O)(NCc1ccco1)c1cccc(S(=O)(=O)N2CCCCC2)c1 | 10.6 | u | 3.4% | -1.2% | -2.6 | 6.7
CN(CCC#N)C(=S)Nc1ccc(Oc2ccccc2)cc1 | -13.7 | u | 1.0% | 3.0% | -2.1 | -29.7
CC1(C)CC(=O)c2sc(NS(=O)(=O)Cc3ccccc3)nc2C1 | 41.3* | 2.5% | 5.3% | 30.0% | 26.8* | 94.3
O=C1C=C(c2ccc3c(c2)oc2ccccc23)C[C@@H](c2ccc(Cl)cc2)C1 | x | 7.0% | -1.3% | 26.5% | x | -0.9
